The nature of experiment [1]: Quantitative High-Throughput drug screen in 47 multiple myeloma cell lines against the NCATS MIPE library collection: Karpas620_DSMZ cell viability assay (AID 1918959). Note: nearly all actives have a fitted effect of over 30% in size. Note: potency is the fitted concentration of half-maximal effect. The essentials:
(§1)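 Myeloma cells (500 per well) were exposed to MIPE 4.0 compounds by pin transfer and incubated 48 hours at 37C, 5% CO2. Viability was read as ATP by CellTiter-Glo luminescence, normalised to DMSO (100%) and media-only (0%) wells.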

Experiment [2] is described as follows: Quantitative High-Throughput drug screen in 47 multiple myeloma cell lines against the NCATS MIPE library collection: KHM11_PLB cell viability assay (AID 1918962). Note: nearly all actives have a fitted effect of over 35% in size. Note: potency is the fitted concentration of half-maximal effect. The essentials: as §1
Experiment [3] can be described thus: Quantitative High-Throughput drug screen in 47 multiple myeloma cell lines against the NCATS MIPE library collection: JIM3_ECACC cell viability assay (AID 1918963; note: nearly all actives have a fitted effect of over 35% in size; note: potency is the fitted concentration of half-maximal effect). In a few lines: as §1
Experiment [4] in a line: Quantitative High-Throughput drug screen in 47 multiple myeloma cell lines against the NCATS MIPE library collection: INA6_PLB cell viability assay (AID 1918965; note: nearly all actives have a fitted effect of over 55% in size; note: potency is the fitted concentration of half-maximal effect). The essentials: (§2)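 CellTiter-Glo ATP luminescence gave viability after 48 h compound treatment at 37C of 500 multiple myeloma cells per well. Normalisation used DMSO-only wells as 100% and media-only wells as 0% viability; primary qHTS of approved and investigational drugs.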

Experiment [5] in a line: Quantitative High-Throughput drug screen in 47 multiple myeloma cell lines against the NCATS MIPE library collection: H1112_PLB cell viability assay (AID 1918967; note: nearly all actives have a fitted effect of over 30% in size; note: potency is the fitted concentration of half-maximal effect). In a few lines: (§3)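 Viability readout: CellTiter-Glo luminescence following 5 min room-temperature incubation with reagent. Prior exposure: 48 h, 37C, humidified 5% CO2, 500 cells per well.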
Experiment [6] in a line: Quantitative High-Throughput drug screen in 47 multiple myeloma cell lines against the NCATS MIPE library collection: Karpas25_ECACC cell viability assay (AID 1918968; note: nearly all actives have a fitted effect of over 35% in size; note: potency is the fitted concentration of half-maximal effect). The essentials:
as §3

The nature of experiment [7]: Quantitative High-Throughput drug screen in 47 multiple myeloma cell lines against the NCATS MIPE library collection: KMS12BM_JCRB cell viability assay (AID 1918971). Note: potency is the fitted concentration of half-maximal effect; nearly all actives have a fitted effect of over 35% in size. The essentials:
(§4)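 Inhibition of cell viability is measured here. Each line was plated at 500 cells per well, treated with MIPE 4.0 drugs, kept 48 hours at 37C, then assayed for ATP content by CellTiter-Glo luminescence.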

Experiment [8] can be described thus: Quantitative High-Throughput drug screen in 47 multiple myeloma cell lines against the NCATS MIPE library collection: KMS20_JCRB cell viability assay (AID 1918973). Note: potency is the fitted concentration of half-maximal effect; nearly all actives have a fitted effect of over 45% in size. In a few lines:
as §3

A short description of experiment [9]: Quantitative High-Throughput drug screen in 47 multiple myeloma cell lines against the NCATS MIPE library collection: KMS21BM_JCRB cell viability assay (AID 1918974). To be noted: ATP luminescence, 48 h; viability: at 45.8 µM (top of the series). In a few lines:
as §3

The nature of experiment [10]: Quantitative High-Throughput drug screen in 47 multiple myeloma cell lines against the NCATS MIPE library collection: KMS26_JCRB cell viability assay (AID 1918975). Note: nearly all actives have a fitted effect of over 45% in size. Note: potency is the fitted concentration of half-maximal effect. In a few lines:
as §4

Experiment [11] in a line: Quantitative High-Throughput drug screen in 47 multiple myeloma cell lines against the NCATS MIPE library collection: MMM1_PLB cell viability assay (AID 1918976). The essentials: (§5)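 ATP-based CellTiter-Glo luminescence after 48 h drug exposure (37 °C, 5% CO2) of 500 myeloma cells per well. DMSO-only wells set 100% viability, media-only wells 0%; MIPE 4.0 library added by pin tool.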

Experiment [12] can be described thus: Quantitative High-Throughput drug screen in 47 multiple myeloma cell lines against the NCATS MIPE library collection: MOLP8_DSMZ cell viability assay (AID 1918977). Note: nearly all actives have a fitted effect of over 45% in size. Note: potency is the fitted concentration of half-maximal effect. In a few lines:
as §5

A short description of experiment [13]: Quantitative High-Throughput drug screen in 47 multiple myeloma cell lines against the NCATS MIPE library collection: NCIH929_DSMZ cell viability assay (AID 1918978). Note: nearly all actives have a fitted effect of over 35% in size. Note: potency is the fitted concentration of half-maximal effect. The essentials:
as §5

The nature of experiment [14]: Quantitative High-Throughput drug screen in 47 multiple myeloma cell lines against the NCATS MIPE library collection: OCIMY1_PLB cell viability assay (AID 1918979). Note: nearly all actives have a fitted effect of over 35% in size. Note: potency is the fitted concentration of half-maximal effect. The essentials: as §5
Experiment [15] is described as follows: Quantitative High-Throughput drug screen in 47 multiple myeloma cell lines against the NCATS MIPE library collection: JIM1_ECACC cell viability assay (AID 1918964; note: potency is the fitted concentration of half-maximal effect). The essentials: as §3
Experiment [16] is described as follows: Quantitative High-Throughput drug screen in 47 multiple myeloma cell lines against the NCATS MIPE library collection: KMS27_JCRB cell viability assay (AID 1918970). Note: nearly all actives have a fitted effect of over 30% in size. Note: potency is the fitted concentration of half-maximal effect. To be noted: KMS27 myeloma cells, CellTiter-Glo ATP viability, 48 h; viability (% of DMSO): at 45.8 µM (top of the series). In a few lines:
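Myeloma cells (500 per well) were exposed to MIPE 4.0 compounds for 48 h at 37 °C, 5% CO2; viability was read as ATP luminescence with CellTiter-Glo, normalized to DMSO-only (100%) and media-only (0%) wells.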

Experiment [17] can be described thus: Quantitative High-Throughput drug screen in 47 multiple myeloma cell lines against the NCATS MIPE library collection: KMS12PE_JCRB cell viability assay (AID 1918972). Note: nearly all actives have a fitted effect of over 30% in size. Note: potency is the fitted concentration of half-maximal effect. The essentials: as §2
The nature of experiment [18]: Quantitative High-Throughput drug screen in 47 multiple myeloma cell lines against the NCATS MIPE library collection: JJN3_DSMZ cell viability assay (AID 1918966; note: potency is the fitted concentration of half-maximal effect; nearly all actives have a fitted effect of over 50% in size). In a few lines: as §3

Our source for the Potency and viability (% of DMSO) values is PubChem BioAssay (NCATS).

Results filed as inconclusive are left out. Calls of active or inactive are those of the source. Calls come from the whole dose curve; as a rule, active = well fitted curve in the direction sought with a large enough effect; inconclusive = small, poorly fitted or top-dose-only effect, or another doubt; inactive = no such curve, though single readings can be large; an effect the other way counts as inactive or inconclusive.

With `c1cncc(CN2CCC(n3ncc4c(N5CCOCC5)nc(-c5ccc6[nH]ccc6c5)nc43)CC2)c1`, the Potency entry in experiment [1] and in [9] was “inactive” each time. Moreover, the Potency in experiment [2] is 1.66 µM (active); in experiment [3], 5.26 µM (active); in experiment [4], 5.9 µM (active); in experiment [5], 13.2 µM (active); in [6], 2.35 µM (active); in experiment [7], 13.2 µM (active). The Potency was 1.18 µM (active) in experiment [8]; 4.69 µM (active) in experiment [10]; 7.43 µM (active) in [11]; 2.96 µM (active) in experiment [12]; 0.332 µM (active) in [13]; 16.6 µM (active) in experiment [14].
Regarding `CCc1nc(-c2cccc(C)c2)c(-c2ccnc(NC(=O)c3ccccc3)c2)s1`, the Potency in experiment [1] is 3.32 µM (active); in [2], 0.935 µM (active); in experiment [15], 9.35 µM (active); in experiment [4], 16.6 µM (active); in experiment [5] it was 14.8 µM (active); in experiment [7] it was 23.5 µM (active). The Potency is 6.62 µM (active) in experiment [17] and 16.6 µM (active) in [11]. Further, in experiment [16], the Potency entry was “inactive”.
Consider `C=CC(=O)Nc1ccc2ncnc(Nc3ccc(OCc4cccc(F)c4)c(Cl)c3)c2c1`, for which the Potency in experiment [1] was 0.0418 µM (active); in [3] it was 0.743 µM (active); in experiment [15] it was 0.0418 µM (active); in experiment [4] it was 0.662 µM (active); in experiment [18] it was 18.7 µM (active); in experiment [5], 1.05 µM (active). The Potency in experiment [6] was 1.87 µM (active); in experiment [7], 0.418 µM (active); in [17] it was 0.0743 µM (active); in experiment [10] it was 9.35 µM (active); in experiment [11] it was 18.7 µM (active); in experiment [12], 6.62 µM (active). Further, the Potency in experiment [14] was 14.8 µM (active). For the same compound, the viability (% of DMSO) in [16] was 70.4% (active).
`CN[C@@H]1C[C@H]2O[C@@](C)([C@H]1OC)n1c3ccccc3c3c4c(c5c6ccccc6n2c5c31)C(=O)N[C@H]4O`: the Potency in experiment [1] was 0.59 µM (active); in experiment [2], 0.0296 µM (active); in experiment [3], 0.148 µM (active); in experiment [4] it was 0.0418 µM (active); in experiment [18], 1.66 µM (active); in experiment [5] it was 0.526 µM (active). Also, the Potency is 0.132 µM (active) in [6]; 0.148 µM (active) in experiment [16]; 0.148 µM (active) in experiment [8]; 1.66 µM (active) in experiment [10]; 1.48 µM (active) in [11]; 0.118 µM (active) in [13]. Moreover, in experiment [14], the Potency was 0.935 µM (active).
On to `CC(C=CC1=C(C)CCCC1(C)C)=CC=CC(C)=CC(=O)Nc1ccc(O)cc1`, for which the Potency in experiment [1] was 6.05 µM (active); in experiment [3], 5.4 µM (active); in experiment [4] it was 13.6 µM (active); in experiment [18], 21.5 µM (active); in experiment [5] it was 19.1 µM (active); in experiment [6], 12.1 µM (active). Further, the Potency was 8.55 µM (active) in [16]; 17.1 µM (active) in experiment [7]; 3.82 µM (active) in [17]; 15.2 µM (active) in [8]; 19.1 µM (active) in experiment [10]; 21.5 µM (active) in [11]. Besides, the Potency in experiment [13] and in experiment [14] was 21.5 µM (active) throughout.
For the compound `CN1[C@H]2CC(OC(=O)[C@@H](CO)c3ccccc3)C[C@H]1[C@H]1O[C@H]12` (some centres undefined), the Potency entry in experiment [1], in [3], in experiment [5], in experiment [6], in experiment [16] and in [17] was “inactive” in each case. Also, the Potency result in experiment [10], in [12], in [13] and in [14] was “inactive” throughout. The Potency in [8] is 0.007 µM (active).
As for `C[C@H](NCc1ccc2c(c1)nc(NC(=O)c1ccc(-c3cn[nH]c3)s1)n2CCc1ccccc1)C(C)(C)C`, the Potency in [1] was 0.743 µM (active); in experiment [2], 0.59 µM (active); in experiment [15] it was 0.418 µM (active); in [4], 0.833 µM (active); in experiment [18], 1.18 µM (active); in [5], 1.66 µM (active). Besides, the Potency in experiment [6] is 1.48 µM (active); in experiment [16], 0.418 µM (active); in experiment [7] it was 2.35 µM (active); in [17], 0.743 µM (active); in experiment [8] it was 0.935 µM (active); in experiment [10] it was 1.87 µM (active). Besides, the Potency in experiment [11] was 2.35 µM (active); in experiment [12] it was 0.59 µM (active); in experiment [13], 1.05 µM (active); in experiment [14] it was 1.87 µM (active).
Turning to `O=C(NC1CC1)c1cccc(-c2ccc3c(NC(=O)C4CC4)n[nH]c3c2)c1`, the Potency result in experiment [1] and in experiment [17] was “inactive” throughout. Besides, the Potency in experiment [3] is 11.8 µM (active); in experiment [4], 5.26 µM (active); in [5], 6.62 µM (active); in experiment [7] it was 8.33 µM (active); in experiment [10], 2.64 µM (active); in experiment [13], 16.6 µM (active).
Consider `Cn1cnc2c(F)c(Nc3ccc(Br)cc3F)c(C(=O)NOCCO)cc21`, for which the Potency was 0.0833 µM (active) in experiment [1]; 0.372 µM (active) in experiment [3]; 0.0187 µM (active) in experiment [4]; 0.0074 µM (active) in experiment [16]; 0.0662 µM (active) in [8]. The Potency result in experiment [17], in experiment [12] and in experiment [14] was “inactive” throughout.
Take `OCC(O)C(O)C(O)CO` (centres undefined): the Potency result in experiment [1], in experiment [3], in experiment [4], in experiment [5], in experiment [6] and in experiment [16] was “inactive” in each case. Besides, the Potency result in experiment [17] and in experiment [10] was “inactive” each time. Also, in experiment [18], the Potency was 2.96 µM (active).
Take `CC(Cc1ccc(O)c(O)c1)(NN)C(=O)O` (centres undefined): the Potency entry in experiment [1], in experiment [2], in experiment [15], in experiment [4], in experiment [5] and in experiment [16] was “inactive” throughout. Further, the Potency entry in experiment [17] and in experiment [13] was “inactive” each time. Also, the results for the Potency in experiment [18], in experiment [7] and in experiment [11] were 23.5 µM (active), 26.4 µM (active) and 11.8 µM (active), respectively.
In the case of `COc1ccc(Nc2cc(-c3cnc(N)nc3)nc(N3CCOCC3)n2)cn1`, the Potency in experiment [1] was 2.64 µM (active); in [3], 3.72 µM (active); in experiment [4] it was 4.18 µM (active); in experiment [6], 1.66 µM (active); in experiment [16], 0.372 µM (active); in experiment [7], 2.96 µM (active). In addition, the Potency in [17] is 2.09 µM (active); in experiment [8], 4.18 µM (active); in experiment [10], 4.18 µM (active); in experiment [11] it was 1.87 µM (active); in experiment [12], 0.833 µM (active); in experiment [13] it was 0.264 µM (active).
